Source: PubChem
HT1080 IDH1KD tx: toxicity to HT-1080 IDH1 knockdown cells (counter line); AID 686971; 360,000 tested, 2% active; HT-1080 IDH1 knockdown viability, ATP luminescence, 48 h; Potency, µM (highest dose often 46.1 µM), for inactives: at the top dose activity, negative = toxicity, actives largely listed as cytotoxic;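 note: potency is the fitted concentration of half-maximal effect; 0% = DMSO wells and -100% = cell-free medium wells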
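Using the IDH1-knockdown HT-1080 line run in the same batch and compound series as the NT line, viability after 48 h at 37 °C was determined by CellTiter-Glo luminescence and expressed as % activity.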
IL1B secr inh: inhibitors of inflammasome signaling (IL-1 beta secretion). THP-1 LPS/ATP IL-1B secretion, AlphaLISA, 16 h; stronger effect = lower value. activity change, % at 57.5 µM. 360,000 tested, 4.7% active; in the data active = activity change below about -50%; inconclusive = mostly about -30% to -49%
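Secreted IL-1B measured by AlphaLISA bead assay after 16 h compound exposure of THP-1 cells; compounds (final up to 57.5 uM) added 1 h before LPS (250 ng/mL) and ATP (1.25 mM) stimulation; lower signal means less secretion.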
HT1080NT lethal: kills 2HG-producing HT-1080-NT fibrosarcoma cells. 360,000 tested, 1.6% active. AID 686970. HT-1080-NT fibrosarcoma viability, CellTiter-Glo ATP luminescence, 48 h. Potency, µM (series often up to 46.1 µM), for inactives: at the highest dose activity, negative = less viability, actives largely listed as cytotoxic;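 note: NT is the 2HG producing partner of a matched IDH1 knockdown line; potency is the fitted concentration of half-maximal effect; 0% = DMSO-treated cells and -100% = media-only wells without cells; nearly all actives have a fitted effect of over 55% in size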
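HT-1080-NT fibrosarcoma cells (2HG-overproducing), 750 cells/well in RPMI with 5% FBS, dosed after 2 h and incubated 48 h at 37C. CellTiter-Glo luminescence normalized to DMSO and no-cell wells; concentration-response curves fitted and classed.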
DT40 TDP1 CPT: DT40-hTDP1 cell growth loss with CPT | chicken DT40 Tdp1-/-;hTDP1 cells + 20 nM CPT, ATP luminescence, 48 h | Potency, µM (top dose mostly 46.2 µM), inactives show at the highest dose activity change, negative = growth inhibition, usual class: inhibitors | 420,000 tested, 12% active; note: potency is the fitted concentration of half-maximal effect; nearly all actives have a fitted effect of over 55% in size
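Chicken DT40 Tdp1-/- cells stably complemented with human TDP1 were seeded at 400 cells/well in medium containing 20 nM camptothecin, exposed to pin-transferred compounds, and grown at 37 °C for at least 48 hr. Viability was read as ATP luminescence.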
TDP1 cell noCPT: qHTS for Inhibitors of human tyrosyl-DNA phosphodiesterase 1 (TDP1): qHTS in cells in absence of CPT. DT40 Tdp1-/- hTDP1 cells, no CPT, ATP luminescence, 48 h. AID 686978, 2013. Potency, µM (highest dose often 46.2 µM), for the others: at the top dose activity change, negative = growth inhibition, hits mostly inhibitors. 420,000 tested, 15% active; note: potency is the fitted concentration of half-maximal effect; nearly all actives have a fitted effect of over 55% in size
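Compound effects on proliferation are scored in DT40 Tdp1-/-;hTDP1 cells in the absence of CPT. ATP levels (CellTiter-Glo luminescence) are recorded after a ≥48 hr, 37 °C incubation.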
An asterisk follows results filed as active; ? = inconclusive; / = not tested or not shown; [ ] = dose if it differs, or a comment. Most compounds without a hit are left out; they make up all but 19% or so of the library. Unless noted, calls come from the whole dose curve; as a rule, active = well fitted curve in the direction sought with a large enough effect; inconclusive = small, poorly fitted or top-dose-only effect, or another doubt; inactive = no such curve, though single readings can be large; an effect the other way counts as inactive or inconclusive. Unless noted, % is set by controls: 0 for no effect and ±100 for the full control effect.

SMILES	HT1080 IDH1KD tx	IL1B secr inh	HT1080NT lethal	DT40 TDP1 CPT	TDP1 cell noCPT
Cc1nn2c(N3CCN(CCO)CC3)c3c(nc2c1-c1ccccc1)CCCC3	?	/	18µM*	?	?
O=C(COc1ccc([N+](=O)[O-])cc1)NCC(c1cccs1)N1CCOCC1 (centres undefined)	1%	-24	0%	-12%	?
Cc1ccc(S(=O)(=O)N2CCN(Cc3nc4ccc(C)cc4o3)CC2)cc1	/	/	/	-26%	?
CCN1CCN(c2ccc(NC(=O)c3ccc(Cl)c(N4CCCC4=O)c3)cc2)CC1	-1%	2	18%	3%	-24%
Cc1csc(C)[n+]1CC(=O)c1ccccc1	-13%	18	-6%	1%	-5%
CCN1CCCC1CN(Cc1cc2c(C)cc(C)cc2[nH]c1=O)C(=O)NC1CCCCC1 (centres undefined)	?	-67*	?	23µM*	?
O=C(Nc1ccccc1Cl)c1cc(C2CCCN(C(=O)C3CCCCC3)C2)on1 (centres undefined)	?	-3	2%	?	?
CC(C)(C)NC(=O)c1ccccc1-c1nc(-c2ccccc2Cl)no1	10%	8	9%	?	?
COC(=O)c1ccc(Cn2c(C)c(C(=O)NCc3cccc([N+](=O)[O-])c3)sc2=O)o1	2%	-16	2%	?	?
CN(C)Cc1ccccc1Sc1ccc(O)cc1O	10%	-14	9%	7%	-20%
CCOc1ccc(S(=O)(=O)N2CCC(C(=O)N3CCN(c4ccccc4F)CC3)CC2)cc1C	-8%	-28	-3%	23µM*	29µM*
CCN(CC)c1ccc(C(=O)OCC(=O)Nc2cc(C)on2)cc1	6%	-4	-9%	-11%	?
CCCc1nnc(NC(=O)C23CC4CC(CC(C4)C2)C3)s1	8%	23	0%	?	2%
Nc1nc2c(c(=O)[nH]1)N(C=O)C(CNc1ccc(C(=O)NC(CCC(=O)O)C(=O)O)cc1)CN2 (centres undefined)	/	/	/	24%	-5%
Cc1onc(C(=O)NC(C)c2ccccc2)c1[N+](=O)[O-] (centres undefined)	-3%	13	-5%	-9%	-11%
O=C(CCC1N=C2c3ccccc3N=C(SCc3cccc(F)c3)N2C1=O)NCCc1ccccc1 (centres undefined)	/	/	/	21µM*	?
COc1ccc(-c2nc3scc(CCNC(=O)c4cc(OC)cc(OC)c4)n3n2)cc1	/	/	/	?	21µM*
COc1cccc(CNC(=O)c2cccc(NC(=O)c3nsc4ccccc34)c2)c1	/	/	/	?	21µM*
CCCCC(=O)N1CCN(c2nc(-c3ccc(F)cc3)cs2)CC1	-12%	-17	-15%	?	?
CCc1ccc(-c2nc(CSCC(=O)NCc3ccco3)c(C)o2)cc1	-20%	-7	?	?	?
CC(=O)c1ccc(N2CCN(C(=O)c3ccco3)CC2)c(F)c1	23%	-7	10%	?	?
CN(C)CCCNC(=S)N(Cc1cccs1)Cc1cc2cc3c(cc2[nH]c1=O)OCCO3	-8%	-27	2%	?	?
O=C(N/N=C/c1ccco1)c1ccccc1OCc1ccc(Br)cc1	-22%	-5	-13%	21µM*	23µM*
Cc1cc(NC2CCCCC2)nc2ccccc12	-5%	-91*	-2%	?	16µM*
O=C(NCCc1cnc[nH]1)c1ccc(-c2ccccc2)cc1	-11%	-54*	-6%	-41%	-10%
O=C(Nc1cccc(C(F)(F)F)c1)C1CCN(c2nnc(-n3cccc3)s2)CC1	/	/	/	?	21µM*
CC1=C(C(=O)OC2CCCCCCC2)C(c2ccc(O)cc2)NC(=O)N1 (centres undefined)	5%[9.24 µM]	-55*	?	?	?
Cc1cccc(NC(=O)CCN2C(=O)C3C4C=CC(C4)C3C2=O)n1 (centres undefined)	27%	5	21%	16µM*	23µM*
CC(C)c1ccc(NC(=O)C2(C)Cc3c(-c4ccc5c(c4)OCO5)ccnc3O2)cc1 (centres undefined)	-14%	57	-21%	23µM*	?
